Screening data: PubChem, National Center for Advancing Translational Sciences (NCATS)
The entries come from a sample that favours hits as a whole.
Shiga toxin inh – inhibitors of Shiga toxin in Vero cells. Vero cells, Shiga toxin protein synthesis inhibition reporter. inhibition, % at 38.7 µM. 290,000 compounds, 9.2% hits. AID 2315; in the data active = inhibition mostly above about 28%, no sharp cut-off; inactive = mostly below about 43%
Giardia FBPA inh-1 – blocks Giardia fructose-bisphosphate aldolase activity. purified Giardia FBPA. 290,000 compounds, 0.71% hits. Potency, µM (series often up to 59.6 µM), actives largely listed as inhibitors. A8B2U2; also: nearly all actives have a fitted effect of over 55% in size
Target sequence (A8B2U2 whole entry, looked up): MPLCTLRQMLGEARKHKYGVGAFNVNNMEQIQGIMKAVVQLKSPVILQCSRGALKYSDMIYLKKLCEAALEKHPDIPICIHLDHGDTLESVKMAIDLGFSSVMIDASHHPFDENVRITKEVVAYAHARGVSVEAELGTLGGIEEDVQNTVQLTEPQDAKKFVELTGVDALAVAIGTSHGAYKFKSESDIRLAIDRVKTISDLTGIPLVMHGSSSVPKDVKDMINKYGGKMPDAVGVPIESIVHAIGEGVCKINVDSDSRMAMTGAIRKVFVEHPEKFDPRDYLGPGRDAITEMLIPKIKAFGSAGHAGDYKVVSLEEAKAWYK
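Giardia FBPA (40 nM reagent) was preincubated 10 min at RT with compound (up to 57.5 uM final), then substrate plus GAPDH/TPI/NAD/arsenate coupling system with diaphorase/resazurin was added; resorufin fluorescence (525/598 nm) was read after 20 min.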
TbPYK inhibitor – inhibitors of Trypanosoma brucei pyruvate kinase; TbPYK enzyme, Kinase-Glo Plus ATP luminescence, 45 min; 410,000 compounds, 0.12% hits; AID 624173; Potency, µM (highest dose often 76.8 µM), usual class: inhibitors; Q57TT1; also: nearly all actives have a fitted effect of over 50% in size
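Luminescent Kinase-Glo Plus end-point after 45 min room-temperature reaction of T. brucei pyruvate kinase started with 130 uM ADP (final). Buffer TEA 50 mM pH 7.2 with KCl, MgCl2, BSA, Tween-20; titration-based qHTS with fitted concentration-effect curves.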
LmPK inh – inhibitors of Leishmania mexicana pyruvate kinase. purified LmPK, Kinase-Glo ATP luminescence, 1 h. Potency, µM (highest dose often 57.5 µM), hits mostly inhibitors. 290,000 compounds, 0.37% hits. AID 1721
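ATP generated from ADP (0.1 mM) and PEP (0.5 mM) by 0.1 nM LmPK over 1 h at room temperature (pH 7.2 imidazole buffer) was detected by coupled luciferase luminescence. Values were normalized to uninhibited and no-enzyme wells.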
Sm TGR block – S. mansoni TGR enzyme inhibition. Potency, µM (titrated, usually from 114 µM), hits mostly inhibitors. Q962Y6. purified TGR, DTNB reduction, TNB absorbance 405 nm. 360,000 compounds, 3% hits; also: nearly all actives have a fitted effect of over 60% in size
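First, TGR (20 nM dispensed) and NADPH were mixed with compound. Second, a 15 min room-temperature incubation followed. Third, further NADPH and then DTNB were added to start the reaction. Finally, TNB absorbance was monitored kinetically.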
Cycloheximide cs – affects cycloheximide protein synthesis inhibition readout, counter-screen; cell reporter, cycloheximide protein synthesis inhibition counterscreen; max response, %; 300,000 compounds, 12% hits; in the data active = max response mostly above about 13%, no sharp cut-off; inactive = mostly below about 14%; also: read at 38.3 µM for the half of the compounds with a filed dose
Giardia growth – blocks growth of Giardia lamblia trophozoites. AID 2785. shares compounds with Giardia FBPA inh-1. Potency, µM (top dose mostly 57.5 µM), most hits filed as inhibitors. 1,500 compounds, 5% hits. Giardia lamblia trophozoite growth inhibition;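 also: trophozoites exposed to compound for 48 h at 37 °C; nearly all actives have a fitted effect of over 70% in size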
Mammalian tox – mammalian cytotoxicity of Giardia aldolase inhibitor hits; shares compounds with Giardia FBPA inh-1; AID 2786; Potency, µM (top dose mostly 57.5 µM), actives largely listed as inhibitors; mammalian cell viability counter-screen, qHTS; 1,500 compounds, 4% hits;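 also: Chinese hamster ovary cells used as mammalian cytotoxicity surrogate; viability measured as cellular ATP by luminescence; compound exposure lasted 48 h before reading; nearly all actives have a fitted effect of over 60% in size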
Giardia FBPA inh-2 – confirmation of Giardia fructose-bisphosphate aldolase inhibitors | shares compounds with Giardia FBPA inh-1 | 1,500 compounds, 5% hits | purified Giardia aldolase enzyme activity, qHTS | Potency, µM (titrated, usually from 57.5 µM), actives largely listed as inhibitors | AID 2787; also: nearly all actives have a fitted effect of over 45% in size
Rabbit aldolase – blocks rabbit muscle aldolase in Giardia aldolase selectivity test | shares compounds with Giardia FBPA inh-1 | Potency, µM (series often up to 57.5 µM), actives largely listed as inhibitors | Rabbit muscle FBPA enzyme inhibition, selectivity counter-screen | 1,500 compounds, 4% hits | AID 2794; also: nearly all actives have a fitted effect of over 60% in size
Target sequence (P00883 whole entry, looked up): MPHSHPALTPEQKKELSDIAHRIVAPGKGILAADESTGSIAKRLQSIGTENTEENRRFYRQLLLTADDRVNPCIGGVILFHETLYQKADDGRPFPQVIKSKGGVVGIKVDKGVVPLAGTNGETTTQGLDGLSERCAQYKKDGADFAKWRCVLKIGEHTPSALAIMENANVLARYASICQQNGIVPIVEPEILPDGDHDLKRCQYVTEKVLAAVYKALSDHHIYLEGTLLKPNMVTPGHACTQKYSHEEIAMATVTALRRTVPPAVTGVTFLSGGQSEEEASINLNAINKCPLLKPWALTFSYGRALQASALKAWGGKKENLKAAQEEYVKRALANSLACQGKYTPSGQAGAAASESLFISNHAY
GAPDH coupling – counter-screen for Giardia aldolase inhibitors: GAPDH coupling enzyme; 1,500 compounds, 6% hits; shares compounds with Giardia FBPA inh-1; GAPDH coupling enzyme counterscreen, biochemical, qHTS; Potency, µM (doses to about 57.5 µM), usual class: inhibitors; also: nearly all actives have a fitted effect of over 55% in size
A number is an active result; . = inactive; ? = inconclusive; / = no result given; [ ] = remark or other dose. Unless noted, calls follow the shape of the dose curve; as a rule, active = well fitted curve in the direction sought with a large enough effect; inconclusive = small, poorly fitted or top-dose-only effect, or another doubt; inactive = no such curve, though single readings can be large; an effect the other way counts as inactive or inconclusive.

SMILES	Shiga toxin inh	Giardia FBPA inh-1	TbPYK inhibitor	LmPK inh	Sm TGR block	Cycloheximide cs	Giardia growth	Mammalian tox	Giardia FBPA inh-2	Rabbit aldolase	GAPDH coupling
COc1ccccc1-c1nc(SCC(=O)Nc2ccc(C)c(C)c2)n[nH]1	/	/	.	/	.	/	/	/	/	/	/
CCc1ccc(Nc2n[n+](-c3ccccc3)c(-c3ccc(N(CC)CC)cc3)s2)cc1	51	25µM	.	.	.	35	.	?	.	.	.
COc1cc(C(=O)N2CCN(c3ccc(Nc4ccccc4)nn3)CC2)cc(OC)c1OC	/	/	.	/	.	/	/	/	/	/	/
Cc1cccc(Nc2ncnc3c2cnn3C)c1	.	.	.	.	/	.	/	/	/	/	/
Cc1cc(C)cc(N2C(=O)CC(Sc3ncn[nH]3)C2=O)c1 (stereo not drawn)	.	20µM	.	.	0.5µM	.	.	.	.	.	.
CN(C)CC[C@@](O)(c1ccccc1)c1ccccc1Cl	/	/	.	/	/	/	/	/	/	/	/
Cn1c(=O)c2c([nH]c(=S)n2CCCc2ccccc2)n(C)c1=O	/	10µM	2.5µM	.	.	.	.[10.4 µM]	.	.	.	.
COc1ccc(C)cc1NC(=O)c1cc(S(=O)(=O)N2CCCCC2)c[nH]1	/	/	.	/	.	/	/	/	/	/	/
Cc1ccc(C(=O)N2CCC(C(=O)c3ccc(Cl)cc3)CC2)cc1	.	.	.	.	.	.	/	/	/	/	/
Cc1ccc(NC(=O)CCNS(=O)(=O)c2ccc3c(c2)c(=O)n(C)c(=O)n3C)cc1C	.	.	.	.	.	.	/	/	/	/	/
COc1ccccc1N1CCN(CC(=O)Nc2nc(C)c(C(=O)N(C)C)s2)CC1	.	11µM	.	.	.	.	.	.	.	.	.
C=CCOc1ccc(C2/C(=C(\O)c3ccc4c(c3)OCCO4)C(=O)C(=O)N2CCCN2CCOCC2)cc1 (stereo not drawn)	.	.	.	.	.	.	/	/	/	/	/
CCc1nc(C)ccc1OCC(=O)NCCCN(C)C	.	13µM	.	.	.	.	.[10.4 µM]	.	.	.	.
COc1ccccc1-c1cc(C(=O)NCc2ccccc2)no1	.	.	.	.	.	.	/	/	/	/	/
NS(=O)(=O)c1cccc(NC(=O)c2cncc(Br)c2)c1	.	.	.	.	.	.	/	/	/	/	/
COc1ccccc1CNc1ncccn1	.	18µM	.	.	.	.	.[10.4 µM]	.	.	.	.
COc1ccc(/C=C/C2=C[C@]3(C)C[C@]2(C)[C@H](c2ccc(OC)cc2)CC3=O)cc1	/	.	/	/	/	/	/	/	/	/	/
O=C1C(=O)c2ccccc2-c2ccccc21	.	0.14µM	.	.	?	.	13µM	20µM	1.1µM	0.89µM	1.1µM
Cc1cc([N+](=O)[O-])ccc1NC(=O)c1cncc(Br)c1	.	.	.	.	.	.	/	/	/	/	/
CCc1ccc(NCc2cc3cc(OC)c(OC)cc3n(CC(=O)Nc3cc(C)ccc3C)c2=O)cc1	/	/	.	/	.	/	/	/	/	/	/
CC(C)(C)c1ccc(C(=O)Nc2cccc3c(=O)[nH][nH]c(=O)c23)cc1	55	20µM	.	.	.	56	?	?	.	.	.
Cc1nc(COC(=O)c2cc(O)c3ccccc3c2O)cs1	.	20µM	?	.	18µM	.	.[10.4 µM]	.	?	?	?
O=C(NC(=S)Nc1ccc(Cl)cn1)c1cc([N+](=O)[O-])ccc1N1CCOCC1	.	14µM	.	.	.	.	.	.	.	.	.
O=C(NC(=S)Nc1cccnc1Cl)c1ccc(F)cc1	83	14µM	.	.	?	49	?	.	.	.	.
CCn1c(O)c(C#N)c(C)cc1=O	.	13µM	.	.	?	.	?	.	?	?	?
SMILES	Shiga toxin inh	Giardia FBPA inh-1	TbPYK inhibitor	LmPK inh	Sm TGR block	Cycloheximide cs	Giardia growth	Mammalian tox	Giardia FBPA inh-2	Rabbit aldolase	GAPDH coupling
Brc1ccccc1OCCN1CCOCC1	.	28µM	.	.	.	.	.	.	.	.	.
O=C(NCc1ccc(F)cc1)c1cc(-c2ccc(Cl)cc2)n[nH]1	/	/	.	/	.	/	/	/	/	/	/
Cc1c(C(=O)NCc2ccc(F)cc2)sc2nc(-c3ccc(F)cc3)cn12	/	/	.	/	.	/	/	/	/	/	/
COc1cc(/C=N/NC2=NS(=O)(=O)c3ccccc32)ccc1OC(C)=O	.	11µM	.	.	.	.	.	.	.	.	.
COC(=O)[C@@]12CCCN1[C@H](c1ccc(-c3cccc(Cl)c3)cc1)[C@H]1C(=O)N(C)C(=O)[C@H]12	/	/	.	/	.	/	/	/	/	/	/
COc1cccc(CNC(=O)CCNS(=O)(=O)c2ccc3c(c2)CCCC(=O)N3)c1	/	/	.	/	.	/	/	/	/	/	/
CCN(CCNCC(O)COCc1ccc(Cl)cc1)c1cccc(C)c1 (stereo not drawn)	.	22µM	.	.	.	.	.	.	.	.	.
CCCCCN(C(=O)NC(=O)Nc1nncs1)S(C)(=O)=O	.	.	.	.	.[11.4 µM]	.	/	/	/	/	/
Cc1cc(NC(=O)CC#N)n(-c2nc3ccccc3[nH]2)n1	.	16µM	.	.	.	.	.	.	.	.	.
Nc1c(C(=O)Nc2ccc3c(c2)OCCO3)nnn1Cc1ccccc1Cl	/	/	.	/	.	/	/	/	/	/	/
O=C(CSc1nnnn1-c1ccccc1)NC(=O)NCc1ccco1	.	.	.	.	.	.	/	/	/	/	/
COc1ccc(-c2cc(C(=O)Nc3ccc(F)cc3F)no2)cc1	.	.	.	.	.	.	/	/	/	/	/
COc1cc(C(=O)Oc2cccc(/C=N/NC(=O)c3cc(C)[nH]n3)c2)cc(OC)c1OC	.	.	.	.	.	.	/	/	/	/	/
COc1ccccc1NC(=O)c1sc2ncn(Cc3ccccc3Cl)c(=O)c2c1C	/	/	.	/	.	/	/	/	/	/	/
CN(C)C(=S)NC(=O)c1cccc(Cl)c1	.	16µM	.	.	.	.	7.1µM	.	.	.	.
COc1ccc(-c2nc3ccccc3c(=O)n2CCOc2cc(C)ccc2C)cc1	.	.	.	.	.	.	/	/	/	/	/
O=C(O)Cc1c[nH]c2ccccc12	/	/	.	/	/	/	/	/	/	/	/
O=C(COc1cccnc1[N+](=O)[O-])N1CCN(C(=O)c2ccco2)CC1	.	18µM	.	.	.	.	.[10.4 µM]	.	.	.	.
Cc1cc(NC(=O)c2sccc2C)n(-c2nc3ccccc3[nH]2)n1	.	16µM	.	.	/	.	?	?	.	.	.
COc1ccc(N2C(=O)CC(NNc3ncc(Cl)cc3Cl)C2=O)cc1 (stereo not drawn)	.	16µM	.	.	.	.	.[10.4 µM]	.	.	.	.
Cc1ccc(Cl)cc1N1CCN(C(=O)c2cccn2-c2nnc(N3CCCC3)s2)CC1	/	/	.[15.4 µM]	/	?	/	/	/	/	/	/
O=C(O)Cn1c2ccccc2c2n[nH]c(=S)nc21	/	8.9µM	?	.	.	.	.	.	.	.	.
C=CCn1c(-c2ccncc2)n[nH]c1=S	.	2.5µM	?	.	.	.	.	.	.	.	.
O=C(CSc1nc2ccccc2c2nc(-c3ccccc3)nn12)Nc1ccc(F)cc1	/	/	.[15.4 µM]	/	.	/	/	/	/	/	/
